# Reference: PubChem BioAssay
# Active and inactive are the calls of the source. How the calls were made is not given here.
# Target: Pantothenate synthetase (Mycobacterium tuberculosis (strain ATCC 25618 / H37Rv)) (UniProt P9WIL5)
# Test: Recombinant Mtb pantothenate synthetase (PanC) inhibitors, coupled enzyme, confirmatory (AID 375);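 further: 0% = full reaction with vehicle and 100% = no enzyme background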
# Conditions: coupled enzyme assay; at 10 µM, active compounds read high
# Sequence of Pantothenate synthetase (Mycobacterium tuberculosis (strain ATCC 25618 / H37Rv)) (P9WIL5 whole entry, looked up): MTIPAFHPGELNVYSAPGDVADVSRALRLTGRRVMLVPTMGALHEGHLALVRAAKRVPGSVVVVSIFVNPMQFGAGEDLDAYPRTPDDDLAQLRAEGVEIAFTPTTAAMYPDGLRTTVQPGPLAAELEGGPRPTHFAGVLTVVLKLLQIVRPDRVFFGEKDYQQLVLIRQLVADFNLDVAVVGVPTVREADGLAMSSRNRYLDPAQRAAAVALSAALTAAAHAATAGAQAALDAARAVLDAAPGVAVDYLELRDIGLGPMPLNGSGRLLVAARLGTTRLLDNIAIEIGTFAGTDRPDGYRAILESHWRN
row,SMILES,inhibition
1,CCNCCNC(=O)c1c(O)c2ccccc2n(CC)c1=O,0% (inactive)
2,Cn1c(CN2CCOCC2)nc2cc(NC(=O)c3ccccc3Cl)ccc21,5% (inactive)
3,CCCCN(CC)CCNC(=O)c1cc2c(C)nc3ccccc3c2o1,10% (inactive)
4,Cc1ccc2c(c1)C(O)(CC(=O)c1ccc3c(c1)OCO3)C(=O)N2 (configuration not stated),0% (inactive)
5,COC(=O)NCC(c1cccnc1)N1CCOCC1 (configuration not stated),0% (inactive)
6,COc1cccc(N2CCN(Cc3nc(N)nc(Nc4ccccc4OC)n3)CC2)c1,0% (inactive)
7,O=C(O)c1ccc2c(c1)N(Cc1ccccc1F)C(=O)c1ccccc1S2=O (configuration not stated),0% (inactive)
8,COc1cc2c(C#N)c(N3CCN(c4ccccc4OC)CC3)nc(N)c2c(N)n1,0% (inactive)
9,O=C(Cn1cnc2c(cnn2-c2ccc(F)cc2)c1=O)N1CCCc2ccccc21,0% (inactive)
10,CCCc1n[nH]c2c1/C(=N/O)CC(c1ccccc1)C2 (configuration not stated),8% (inactive)
11,CCCCCC(=O)N1CC2(C)CN(C(=O)CCCCC)CC(C)(C1)C2=O,0% (inactive)
12,O=C(NCCN1CCOCC1)C1CC(=O)N(c2ccc(F)c(Cl)c2)C1 (configuration not stated),7% (inactive)
13,O=C(Nc1ccc(Cl)cn1)c1cccnc1,0% (inactive)
14,N#CCCCN1C(=O)C(O)(CC(=O)c2ccc3c(c2)OCCO3)c2ccccc21 (configuration not stated),0% (inactive)
15,CCOC(=O)CSc1nnc(NC(=O)c2cccc(S(=O)(=O)N3CCCCC3)c2)s1,5% (inactive)
16,O=C1CCCc2c1cc(C(=O)NCCCN1CCOCC1)c(=O)n2-c1ccc(Cl)cc1,0% (inactive)
17,COc1ccc(C(NC(=O)C(C)(C)C)NC(=O)C(C)(C)C)cc1,0% (inactive)
